# Results filed as inconclusive are left out. A number with no mark means an inactive call. Activity calls are given as the source filed them. Calls come from the whole dose curve; as a rule, active = well fitted inhibition curve with a large enough effect; inconclusive = small, poorly fitted or top-dose-only effect; inactive = flat fitted curve, though single readings scatter.
# Test system: HaCat
# Assay: Cytotoxic Profiling of Annotated Libraries Using Quantitative High-Throughput Screening (AID 1296008); note: nearly all actives have a fitted effect of over 60% in size
# Conditions: Five cell lines viability, CellTiter-Glo ATP luminescence, 48-72 h; max response: stronger effect = lower value
# Summary of the method: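 Cells exposed to compounds for 48 or 72 hr at 37 degrees Celsius. Viability read as ATP-coupled luminescence with CellTiter-Glo after 10 min at room temperature.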
# % is set by controls: 0 for no effect and ±100 for the full control effect; potency is the fitted concentration of half-maximal effect.
SMILES,max response [%],Potency
COc1ccc2cc3c(NC(=O)c4ccco4)nn(C)c3nc2c1,-26.7,
CCCc1cc(C)n(C)c(=O)c1CN(C)C(=O)c1cc(-c2ccc(N3CCN(C(C)C)CC3)nc2)cc2c1cnn2C(C)C,1.32,
O=C(Nc1ccc(-c2ccc(Cl)c(Cl)c2)cc1)C1=C(O)c2ccccc2S(=O)(=O)N1,-6.44,
COc1ccc(C2(CNC(=O)c3ccc(NC(=O)c4ccco4)cc3)CCOCC2)cc1,-26.6,
O=C(NC[C@H](O)CN1CCc2ccccc2C1)c1ccnc(NC2CCC2)c1,-27.8,
C[C@@H]1C[C@H]2O[C@@]3(O[C@@H]2C(C)(C)O)C(O)[C@@]2(C)C4CCC5C(C)(C)[C@@H](O[C@H]6OC[C@H](O)[C@@H](O)[C@@H]6O)CC[C@@]56C[C@@]46CC[C@]2(C)C13 (some centres undefined),-16.2,
C=CC(=O)N1CCC[C@@H](n2nc(-c3cccc(C(=O)Nc4ccc(C(C)C)c(C)c4)c3)c3c(N)ncnc32)C1,,16.4 µM (active)
COc1cc(CCc2cc(NC(=O)c3ccc(N4CC(C)NC(C)C4)cc3)n[nH]2)cc(OC)c1 (centres undefined),4.79,
CCN(CCNC(=O)Nc1ccccc1Br)c1cccc(C)c1,0.35,
COc1ccccc1C(=O)Nc1cccc(NC(=O)c2cccc(C)c2)c1,3.09,
CC(=O)O[C@H]1CC(C)(C)CC2[C@]13CO[C@@]21CCC2[C@@]4(C)CC[C@H](O[C@@H]5OC[C@H](O[C@@H]6O[C@H](CO)[C@@H](O)[C@H](O)[C@H]6O[C@@H]6OC[C@@H](O[C@@H]7O[C@H](CO)[C@@H](O)[C@H](O)[C@H]7O)[C@H](O)[C@H]6O)[C@H](O)[C@H]5O[C@@H]5O[C@H](CO)[C@@H](O)[C@H](O)[C@H]5O)[C@@](C)(CO)C4CC[C@@]2(C)[C@]1(C)C[C@H]3O (some centres undefined),2.18,
CN1CCN(c2ccc(OC(F)(F)F)c(Nc3ncc4c(n3)-c3c(c(C(N)=O)nn3CCO)CC4)c2)CC1,,0.259 µM (active)
C=CC(=O)N1CCCC(n2nc(-c3ccc(Oc4ccccc4)cc3)c3c(N)ncnc32)C1 (centres undefined),,1.3 µM (active)
C=CC(C)(O)CC[C@@H]1[C@@]2(C)CCCC(C)(C)C2CC[C@@]1(C)O (some centres undefined),-28.7,
O=C(COc1ccc(C(=O)c2ccccc2)cc1)NC1CCN(Cc2ccccc2)CC1,-11.4,
CC(=O)NCc1cccc(OC[C@@H](O)CNCCc2ccc(NS(=O)(=O)c3ccccc3)cc2)c1,-3.13,
C[C@H]1CC[C@@]2(OC1)O[C@H]1CC3C4CC[C@H]5C[C@@H](O)CC[C@]5(C)C4=CC(=O)[C@]3(C)[C@H]1[C@@H]2C (some centres undefined),-3.38,
CCOC(=O)c1cnn(-c2ccccc2)c1NC(=O)c1cc2nc(-c3ccco3)cc(C(F)(F)Cl)n2n1,3.78,
COC(CCc1ccc(O)cc1)CC(=O)CCc1ccc(O)cc1 (centres undefined),-18.6,
COCCN(C(=O)c1cc(OC)c(OC)c(OC)c1)c1nc(-c2ccccc2)cs1,0.0568,
CC(C)c1ccc(NC(=O)Cn2cnc3c2c(=O)n(C)c(=O)n3C)cc1,-14.6,
CN(C)C(=O)Nc1cc(-c2ccccc2)ccc1N(C)C,-16,
CCCCCc1ccc(/C=C/C(=O)Nc2cc(Cl)ccc2C(=O)O)cc1,-35.2,
O=C(Nc1ccc(Cl)cc1)c1ccccc1NCc1ccncc1,-24.7,
NCCOc1cc(C(=O)Nc2cc(OCCN)c3ccccc3n2)nc(C(=O)Nc2cc(OCCN)c3ccccc3n2)c1,,2.63 µM (active)
C=C1/C(=C/C=C2\CCC[C@]3(C)[C@@H]([C@H](C)/C=C/[C@H](O)C4CC4)CC[C@@H]23)C[C@@H](O)C[C@@H]1O,-5.44,
CC(=O)N[C@H]1[C@H](O[C@H]2CC[C@@]3(C)C(CC[C@]4(C)C3CC=C3C5CC(C)(C)CC[C@]5(C(=O)O)C(O)C[C@]34C)C2(C)C)O[C@H](CO[C@@H]2O[C@H](C)[C@H](O)[C@H](O)[C@H]2O[C@@H]2OC[C@@H](O)[C@H](O)[C@H]2O)[C@@H](O)[C@@H]1O (some centres undefined),-18.2,
Nc1nc2c(ncn2C2OC3COP(=O)(O)OC3C2O)c(=O)[nH]1 (centres undefined),-25.5,
COc1ccc(-c2c(C)nn3c(NCCN4CCOCC4)cc(C)nc23)cc1OC,-11.4,

# Reference: PubChem BioAssay (NCATS)
